From patent US20210230599, “STEM-LOOP COMPOSITIONS AND METHODS FOR INHIBITING INTERLEUKIN-8” (VITRISA THERAPEUTICS, INC., published 2021)

Biological target: Interleukin-8 (IL8, CXCL8), C-terminal His-tagged (Homo sapiens, UniProt P10145 SEQ:1-72)
Experiment: competition; competition TR-FRET; L1 deleted, described as complete loss
Conditions: tags: C-terminal 6xHis (Sino Biological); ssRNA; 2'-F G, 2'-OMe A/C/U, 5' C6NH2, 3' idT
Procedure: To better understand the sequence requirements and to confirm the stem structures of members of the Aptamer 3 family as determined from sequence covariation analysis from both the primary and secondary (degenerate) selections, a series of variants which included mutations and deletions to the predicted stems were synthesized and screened (Table 24). Activity of each of these variants were tested using a time resolved competition TR-FRET assay in which the labeled parent Aptamer 3 was competed with increasing concentrations of unlabeled variants for binding to IL8 (FIG. 14). Briefly, 2-fold dilutions of thermally equilibrated aptamers were made in TR-FRET Buffer (50 mM MOPS, pH 7.4, 125 mM NaCl, 5 mM KCl, 50 μM CHAPS, 0.1 mg/mL BSA, 1 mM CaCl₂, and 1 mM MgCl₂). 5 μL of aptamer or control solution was added to 5 μl mix of 10 nM C-terminal His-tagged-IL8, 60 nM ALEXA FLUOR® 647-labeled Aptamer, and 5 nM anti-His-Eu (Perkin Elmer) in a black wall low volume 384 well plate (Greiner). […] The plate was read on a Biotek CYTATION™ 5 plate reader. […]
To confirm the importance of this residue, molecules were made and tested in which either loop L1 was deleted entirely (Aptamer 40) or was mutated to 5′-U-3′(Aptamer 41). In both cases, there was a complete loss of activity (>10-fold) as determined by competition TR-FRET assay (Table 25 and FIG. 15).

Sequence	binding signal
GAUGCGGUAGAUUACGGGUAGAGUGACCGCAUC	> 10 fold worse than Aptamer 3
